# D1 antag – human D1 dopamine receptor antagonism; P21728; HEK293 TREx D1 cells, calcium flux, dopamine EC80; hits give low values; activity change, negative = inhibition, % at 10 µM; hit rate 3.2% among 360,000; in the data active = activity change below about -30%; note: % is set by controls: 0 for no effect and ±100 for the full control effect
# Target sequence (P21728 whole entry, looked up): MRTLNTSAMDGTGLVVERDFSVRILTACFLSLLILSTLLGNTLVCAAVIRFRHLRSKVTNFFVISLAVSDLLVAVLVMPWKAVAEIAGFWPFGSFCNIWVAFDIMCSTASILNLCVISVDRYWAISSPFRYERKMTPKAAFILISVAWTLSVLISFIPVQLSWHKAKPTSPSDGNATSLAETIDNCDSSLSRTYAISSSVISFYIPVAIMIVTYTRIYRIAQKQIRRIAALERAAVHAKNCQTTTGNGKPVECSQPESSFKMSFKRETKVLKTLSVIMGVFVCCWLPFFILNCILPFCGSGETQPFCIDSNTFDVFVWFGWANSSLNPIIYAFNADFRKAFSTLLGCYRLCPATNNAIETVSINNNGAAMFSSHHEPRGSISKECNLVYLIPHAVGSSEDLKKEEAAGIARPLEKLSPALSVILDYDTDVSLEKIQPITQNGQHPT
#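 HEK293 T-REx cells expressing inducible, force-coupled D1 receptor; no-wash Ca dye, 30–90 min RT. Cmpd → 180 s read at 1 Hz → EC80 DA → 180 s read.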
# D1 PAM – enhances dopamine response at the human D1 receptor. hit rate 0.036% among 360,000. HEK293 TREx D1 cells, calcium flux, dopamine EC20 potentiation. potentiation, % at 10 µM; in the data active = potentiation above about 30%; note: 0% is about no effect
# D1 ag – activates the human D1 dopamine receptor; hit rate 1% among 360,000; HEK293 T-REx D1 cells, calcium flux, agonist mode; AID 504660; activation, % at 2 µM; in the data active = activation above about 30%; note: 0% is about no effect
#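 Tetracycline-induced HEK293 TREx D1 cells, force-coupled to calcium signalling, were dye-loaded with a no-wash calcium kit. Compound was pin-added after a 10 s baseline. Fluorescence was read kinetically at 1 cycle/s for 180 s, with calcium rises flagged as agonism.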
# DRD3 antagonist – antagonists of human D3 dopamine receptor. P35462. D3R cells, DiscoveRx beta-arrestin luminescence, antagonist mode; hits give low values. max response, negative = inhibition, %. hit rate 2.5% among 360,000. AID 652054; in the data active = max response below about -50%; inconclusive = no clear call, values can overlap the other calls; note: % is set by controls: 0 for no effect and ±100 for the full control effect
#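 Cells plated overnight at 1500 cells/well, then exposed to library compounds with dopamine controls for 90 minutes at 37 degrees C. DiscoveRx reagent added for 30–60 minutes at room temperature; luminescence read, quantitative HTS format.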
# DRD3 agonist – agonists of human D3 dopamine receptor | P35462 | hit rate 0.58% among 410,000 | max activation, % | D3R DiscoveRx beta-arrestin cells, luminescence, 90 min | AID 652048; in the data active = max activation above about 30%; note: 0% is about no effect
#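 Agonist mode: compounds and dopamine controls were applied to plated cells for 90 min at 37 degrees C after an overnight attachment at 1500 cells/well. Luminescent read-out followed 30 - 60 minutes at room temperature with DiscoveRx detection reagent.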
# Numbers without * were called inactive; ? = inconclusive; . = no result shown; ! = repeats disagree. A selection: hits, their analogues and other compounds. The true share with any hit is near 6%.
SMILES,D1 antag,D1 PAM,D1 ag,DRD3 antagonist,DRD3 agonist
NS(=O)(=O)c1ccc(CCNC(=O)CCCNC(=O)c2ccc(Cl)cc2)cc1,-33*,1,0,-14,-3
COC(=O)CN1C(=O)C(C)(C)Oc2ccc(C(=O)NC3CCCC3)cc21,-15,-10,4,1,-25
Cc1ccc(S(=O)(=O)C(CNC(=O)COc2ccccc2)c2ccco2)cc1 (configuration not stated),.,-2,-5,.,7
Cc1cc(C)n2nc(-c3ccsc3-n3c(C)ccc3C)cc2n1,-55*,-2,2,?,-1
CC1Cc2cc(S(=O)(=O)CCC(=O)Nc3ccc(F)cc3)ccc2N1C(=O)C1CC1 (configuration not stated),-5,-2,0,.,8
Cc1ccccc1CN1CCN(C/C=C/c2ccccc2)CC1,5,1,2,-192*,-41
COc1cccc(C(=O)N2CCN(C3CCCCC3)CC2)c1,2,18,2,-12,-12
CCCCOc1ccc(-c2nnn(CCC(=O)N3CCOCC3)n2)cc1,-23,-4,11,-96*,7
COCCNC(=O)c1ccc(CSCc2cccc(Cl)c2)o1,6,1,0,-11,-1
Cc1ccccn1,.,.,.,.,11
CCOC(=O)C1=CN(Cc2cccc(F)c2)S(=O)(=O)N(C)C1c1cccc(OC)c1 (configuration not stated),.,.,.,29,37*
Cc1ccccc1OC(=O)CSc1nnc(-c2ccc(F)cc2)o1,13,-2,4,.,5
Cc1cc([N+](=O)[O-])cc2ncccc12,.,-1,-2,-75*,-13
O=C(CSc1cc([N+](=O)[O-])cc(S(=O)(=O)Cc2ccccc2)c1)NC1CC1,-40*,-9,2,-15,-2
CCN1CCN(CCCNC(=O)Cn2c(-c3cccs3)cc3cc(F)ccc32)CC1,-6,4,36*,.,-10
CC(NC(=O)Nc1ccc([N+](=O)[O-])cc1)C(c1cccs1)N1CCCC1 (configuration not stated),159,17,175*,-6,-8
CCS(=O)(=O)N1CCC(C(=O)NCCC(C)C)CC1,-4,0,-2,.,14
O=C(CCN1CCN(c2ccc(Cl)cc2)CC1)Nc1nccs1,3,17,11,-66*,8
CN1CCc2nc(SCC(=O)Nc3ccc(Cl)cc3)c(C#N)cc2C1,.,.,.,-60*,-25
COc1ccccc1CNS(=O)(=O)c1cc(-c2cc(C)no2)ccc1C,7,3,14,.,2
Cc1ccc(NC(=O)c2cccn2-c2nnc(N3CCCCC3)s2)cc1Cl,19,7,5,.,-22
CCOC(=O)c1c(CSc2ccc(CC)cc2)oc2ccc(O)c(CN(C)C)c12,-15,-10,45*,-64*,-8
COc1ccc(S(=O)(=O)N(CC(=O)N2CCC(C)CC2)c2ccc(C)cc2)cc1,-5,0,-1,.,-2
Cc1cc(C)cc(NC(=O)CCc2c(C)nc3c(c2C)c(=O)n(C)c(=O)n3C)c1,0,-3,3,.,-4
CC1=C(c2ccc(C)c(C)c2)S(=O)(=O)N(Cc2ccc(C(=O)Nc3cc(F)ccc3F)cc2)C1=O,12,-6,4,.,1
SMILES,D1 antag,D1 PAM,D1 ag,DRD3 antagonist,DRD3 agonist
COc1ccc(C(NC(=O)C2CCN(CCCOc3ccccc3)CC2)c2cccs2)cc1 (configuration not stated),.,.,.,-75*,-12
Cc1ccc(Cl)cc1N1CCN(C(=O)c2cnc(N3CCOCC3)c3ccccc23)CC1,16,0,1,.,2
CN1CCN(c2ccc(NC(=O)c3ccc(-c4ccccc4F)o3)cc2)CC1,-96*,-19,5,-14,3
Cc1ccccc1OCC(=O)OCC(=O)N1CCCc2ccccc21,30,-5,3,-1,15
CCc1ccc(CN(Cc2ccco2)c2cnc(S(C)(=O)=O)nc2C(=O)Nc2ccc(C)c(Cl)c2)cc1,14,4,3,.,0
CCN(CC)S(=O)(=O)c1cc(NC(=O)CSc2nc3c(cc2C#N)C(=O)CC(C)(C)C3)ccc1C,-6,4,2,12,34*
Cc1ccc(CN2CCN(/N=C/c3cccs3)CC2)cc1,-16,-6,2,-59*,-8
O=C(CCSCCc1ccccn1)Nc1ccc(Cl)cn1,13,-6,0,-62*,-2
O=S(=O)(c1ccc(F)cc1F)N1CCCN(c2ccc(C(F)(F)F)cn2)CC1,1,-3,3,-21,-2
COc1ccccc1N=C1NC(=O)/C(=C/c2ccc(N(C)C)cc2)S1,-22,-7,108*,-95*,-13
CS(=O)(=O)N1CCN(C/C=C/c2ccccc2)CC1,-4,-8,2,-7,3
COc1ccc(-c2cc(C(=O)Nc3sc4c(c3C#N)CCCC4)c3ccccc3n2)cc1,-14,-3,0,?,-31
O=C1NC(=Nc2ccccc2Cl)S/C1=C\c1cc([N+](=O)[O-])ccc1O,10,-8,76*,-15,-4
CCN(CC)S(=O)(=O)c1nnc(NC(=O)COc2ccc(C)cc2)s1,-4,-1,1,.,-6
O=C(c1ccc(CS(=O)(=O)c2c(Cl)cccc2Cl)o1)N1CCN(c2ccccc2)CC1,-13,-3,6,.,-13
COc1ccc(N2CCN(CCNC(=O)Nc3ccc([N+](=O)[O-])cc3OC)CC2)cc1,3,-6,1,-26,-20
O=S(=O)(Nc1ccc(Br)cc1)c1cccc(NC(=S)NCCN2CCOCC2)c1,3,-5,52*,-12,3
C/C(=N\Nc1ncnc2sc(C)c(C)c12)c1ccccn1,6,7,281*,14,26
COc1ccc(O)c(C(=O)/C=C/c2cc3ccccc3o2)c1,-6,1,1,-62*,-2
COc1ccc(-n2c(C)cc(C(=O)Cn3nnc4ccccc4c3=O)c2C)cc1,-25,-1,3,14,1
COc1ccc(C(=O)NNC(=O)C(NC(=O)c2cc(OC)cc(OC)c2)C(C)C)cc1 (configuration not stated),-39*,-4,1,11,-1
CCOC(=O)c1cc2c(=O)n3ccccc3nc2n(CC2CCCO2)c1=NC(=O)c1ccc(F)cc1 (configuration not stated),-2,0,-2,.,10
Cc1c(CNCCc2ccc(Cl)cc2)c(C(=O)O)c(C)n1Cc1ccccc1,-4,-2,4,27,-4
Cc1ccc(Cn2c(CN3CCN(c4cccc(Cl)c4)CC3)nc3c2c(=O)n(C)c(=O)n3C)cc1,42,11,12,.,-3
C/C(=N\Nc1cc(N2CCOCC2)nc(C)n1)c1ccc(F)cc1,7,1,1,-5,2
O=C(COc1ccccc1[N+](=O)[O-])OC1CCS(=O)(=O)C1 (configuration not stated),-79*,-7,0,-16,9

# Screening data deposited in PubChem by National Center for Advancing Translational Sciences (NCATS).
